Bioassay records (PubChem BioAssay)
Sampled rows, rich in hits. Any-hit rate of the full collection: about 6.5%.
Vaccinia Venus = qHTS for Stage-Specific Inhibitors of Vaccinia Orthopoxvirus: Venus Reporter Primary qHTS | Vaccinia virus Venus reporter expression, fluorescence | Potency, µM (top dose mostly 36.5 µM), most hits filed as inhibitors | actives 0.46% (n = 330,000) | AID 720580, 2013; calls by dose curve; tested in A549 cells; also: nearly all actives have a fitted effect of over 30% in size
FMDV antiviral = High Throughput Screening for Foot and Mouth Disease Virus Antivirals; FMDV antiviral cell-based qHTS; Potency, µM (doses to about 57.9 µM), hits mostly inhibitors; actives 1.2% (n = 410,000); AID 1159524, 2015; calls by dose curve; tested in HEK293T cells; also: read-out not given here; nearly all actives have a fitted effect of over 45% in size
Lassa entry inh = qHTS for Inhibitors of binding or entry into cells for Lassa Virus. Potency, µM (highest dose often 37.9 µM), actives largely listed as inhibitors. actives 1.2% (n = 300,000). Lassa virus pseudotype entry inhibition, cell reporter; calls by dose curve; tested in HEK293 cells; also: nearly all actives have a fitted effect of over 50% in size
VACV mCherry inh = qHTS for Stage-Specific Inhibitors of Vaccinia Orthopoxvirus: mCherry Reporter Primary qHTS. Vaccinia virus mCherry reporter infection, fluorescence. Potency, µM (doses to about 36.5 µM), actives largely listed as inhibitors. actives 0.63% (n = 310,000); calls by dose curve; tested in A549 cells; also: nearly all actives have a fitted effect of over 35% in size
HCMV antiviral = qHTS Assay for inhibitors of the human cytomegalovirus (HCMV) | HFF cells, HCMV-luciferase reporter, 72 h; hits give low values | activity change, negative = inhibition, % at 57.5 µM | actives 4.5% (n = 410,000) | AID 1259415, 2018; in the data active = activity change below about -60%; inconclusive = no clear call, values can overlap the other calls; inactive = above about -39%
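Compounds were evaluated in HFFs infected with an HCMV luciferase reporter virus (MOI 1 PFU/cell). Luciferase in lysates collected 72 h post infection served as the replication measure.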
MARV entry inh = qHTS for inhibitors of binding or entry into cells for Marburg Virus; Marburg virus pseudotyped entry inhibition, cell reporter; Potency, µM (top dose mostly 37.8 µM), most hits filed as inhibitors; actives 1.8% (n = 300,000); calls by dose curve; tested in HEK293 cells
Numbers stand for hits; [ ] = dose if it differs, or a comment.

Cc1cccc(N2CCN(Cc3nc(-c4cccc(Oc5ccccc5)c4)oc3C)CC2)n1 was read as FMDV antiviral inactive and HCMV antiviral inactive.
COCCNC(=O)CN1C(=O)c2cccnc2Oc2ccc(Cl)cc21 was read as Vaccinia Venus inactive, FMDV antiviral inactive, Lassa entry inh inactive, VACV mCherry inh inactive and HCMV antiviral active.
O=C(NCc1cccnc1)c1cc(S(=O)(=O)N2CCCCC2)ccc1Cl was read as Vaccinia Venus inactive, FMDV antiviral inactive, Lassa entry inh inactive, VACV mCherry inh inactive, HCMV antiviral inactive and MARV entry inh inactive.
For COc1ccc(-c2nc3ccc([N+](=O)[O-])cc3o2)cc1 the results were Vaccinia Venus inactive, FMDV antiviral inactive, Lassa entry inh inactive, VACV mCherry inh inactive, HCMV antiviral -92 and MARV entry inh inconclusive.
For O=C(CCNS(=O)(=O)c1ccc2c(c1)CCN2C(=O)C1CC1)Nc1ccc(F)cc1F the results were Vaccinia Venus inactive, FMDV antiviral inactive, Lassa entry inh inactive, VACV mCherry inh inactive and HCMV antiviral inactive.
Screening CCOC(=O)c1cc(-c2ccc(C)cc2)n(CCC(=O)NCc2ccccc2)c1C returned Vaccinia Venus inactive, FMDV antiviral inactive, VACV mCherry inh inactive, HCMV antiviral inactive and MARV entry inh inactive.
For Cc1ccc(S(=O)(=O)N2CCOCC2)cc1C(=O)Nc1nc(-c2cccnc2)cs1 the results were Vaccinia Venus inactive, Lassa entry inh inactive, VACV mCherry inh inactive, HCMV antiviral inactive and MARV entry inh inactive.
`S=C(c1ccc(Cl)cc1)N1CCN(Cc2ccccc2)CC1` gave Vaccinia Venus inactive, FMDV antiviral inactive, Lassa entry inh inactive, VACV mCherry inh inconclusive, HCMV antiviral inconclusive and MARV entry inh inactive.
`COc1cc(C(=O)OCC(=O)c2c[nH]c3ccccc23)ccc1OCC(=O)N1CCOCC1` gave FMDV antiviral inactive, Lassa entry inh inconclusive, HCMV antiviral -63.9 and MARV entry inh inactive.
For CCOc1ccc2oc(C(=O)OCC(=O)NCC3CCCO3)c(C)c2c1 (stereo not given) the results were Vaccinia Venus inactive, FMDV antiviral inactive, Lassa entry inh 11µM, VACV mCherry inh inactive, HCMV antiviral inactive and MARV entry inh inactive.
Screening Cc1ccnc(NC(=O)c2oc3ccccc3c2C)c1 returned Vaccinia Venus inactive, FMDV antiviral inactive, Lassa entry inh 3.55µM, VACV mCherry inh inactive, HCMV antiviral inactive and MARV entry inh inconclusive.
Cc1ccc2ncc(C(=O)c3ccc(C)c(C)c3)c(S(=O)(=O)c3ccccc3)c2c1 was read as Vaccinia Venus inactive, FMDV antiviral inactive, VACV mCherry inh inactive, HCMV antiviral -92 and MARV entry inh inconclusive.
`O=C(CSc1nc(=O)n(Cc2ccco2)c2c1CCC2)NCc1ccccc1Cl` gave Vaccinia Venus inactive, FMDV antiviral inactive, Lassa entry inh inactive, VACV mCherry inh inactive and HCMV antiviral inactive.
Screening Cc1ccc2c(c1)N(CCC(=O)NC(C)C)C(=O)CO2 returned Vaccinia Venus inactive, FMDV antiviral inactive, Lassa entry inh inactive, VACV mCherry inh inactive, HCMV antiviral -76 and MARV entry inh inconclusive.
For COc1cc(NC(=O)c2cccc(C)c2)ccc1NC(=O)c1cc2ccccc2o1 the results were Vaccinia Venus 8.9µM, FMDV antiviral inactive, VACV mCherry inh inconclusive and HCMV antiviral -87.
For CCOC(=O)Nc1ccc(/C=C/c2ccnc3ccccc23)cc1 the results were Vaccinia Venus inconclusive and VACV mCherry inh inactive.
For CC(O)COCC1OC2OC3C(COCC(C)O)OC(OC4C(COCC(C)O)OC(OC5C(COCC(C)O)OC(OC6C(COCC(C)O)OC(OC7C(COCC(C)O)OC(OC8C(COCC(C)O)OC(OC1C(OCC(C)O)C2OCC(C)O)C(OCC(C)O)C8OCC(C)O)C(OCC(C)O)C7OCC(C)O)C(OCC(C)O)C6OCC(C)O)C(OCC(C)O)C5OCC(C)O)C(OCC(C)O)C4OCC(C)O)C(OCC(C)O)C3OCC(C)O (stereo not given) the results were Vaccinia Venus inactive and VACV mCherry inh inactive.
`FC(F)(F)c1nc2ccccc2n2c(-c3ccc(Cl)cc3)nnc12` gave Vaccinia Venus inconclusive, FMDV antiviral inconclusive, Lassa entry inh inconclusive, HCMV antiviral -105.7 and MARV entry inh inconclusive.
Cc1oc2ncnc(N3CCCCC3)c2c1C(=O)N1CCN(c2cccc(C(F)(F)F)c2)CC1 was read as Vaccinia Venus inactive, FMDV antiviral inactive, Lassa entry inh inactive, VACV mCherry inh inactive and HCMV antiviral inactive.
For COc1ccc(-c2csc(NC(=O)c3ccccc3NS(=O)(=O)c3ccc(F)c(F)c3)n2)cc1 the results were Vaccinia Venus inconclusive, FMDV antiviral inconclusive, Lassa entry inh 3.7µM, VACV mCherry inh inconclusive, HCMV antiviral -100 and MARV entry inh 2.3µM.
CCC(Sc1nc2ccncc2[nH]1)C(=O)Nc1cc(C)ccc1C (stereo not given) was read as Vaccinia Venus inactive, FMDV antiviral inactive, Lassa entry inh inactive, VACV mCherry inh inactive, HCMV antiviral inactive and MARV entry inh inactive.
CCCCOc1ccccc1NC(=O)Cn1c(-c2nonc2N)nc2ccccc21 was read as Vaccinia Venus inconclusive, FMDV antiviral inactive, Lassa entry inh inconclusive, VACV mCherry inh 3.98µM, HCMV antiviral -78.1 and MARV entry inh inconclusive.
O=C(c1ccc(N2CCN(C(=O)c3ccc(F)c(F)c3)CC2)cc1)c1cccc(F)c1 was read as FMDV antiviral inactive and HCMV antiviral -72.
Cc1ccc2c(c1)sc(-c1ccc(N(C)C)cc1)[n+]2C was read as Vaccinia Venus inconclusive, FMDV antiviral inconclusive, VACV mCherry inh inconclusive and HCMV antiviral -96.
`Cc1ccc(CCNC(=O)c2cc3c(-c4ccccc4F)nn(C)c3s2)cc1` gave Vaccinia Venus inactive, FMDV antiviral inactive, Lassa entry inh inactive, VACV mCherry inh inactive, HCMV antiviral inactive and MARV entry inh inactive.
Cc1cc(N2CCN(c3nc(-c4ccccc4)cs3)CC2)c2ccccc2n1 was read as Vaccinia Venus inactive, FMDV antiviral 28.2µM, Lassa entry inh inconclusive, VACV mCherry inh inactive, HCMV antiviral inconclusive and MARV entry inh inactive.
`N=c1n(CCN2CCCCC2)c2ccccc2n1CC(O)c1ccco1` (stereo not given) gave Vaccinia Venus inactive, FMDV antiviral inactive, Lassa entry inh inconclusive, VACV mCherry inh inactive, HCMV antiviral -67 and MARV entry inh inconclusive.
For O=C(NCCN1CCOCC1)c1cnn(-c2nccc(-c3cc4ccccc4o3)n2)c1C1CC1 the results were Vaccinia Venus inactive, FMDV antiviral inactive and VACV mCherry inh inactive.
For CCN(c1ccccc1)S(=O)(=O)c1ccc(Cl)c(NC(=O)Nc2ccc(Cl)cc2C#N)c1 the results were Vaccinia Venus 10µM, FMDV antiviral inactive, Lassa entry inh inconclusive, VACV mCherry inh 11.2µM, HCMV antiviral inconclusive and MARV entry inh inconclusive.
`COC(=O)[C@H]1[C@H](CO)[C@H]2Cn3c(cccc3=O)[C@H]2N1Cc1ccccc1F` gave HCMV antiviral inactive.
Screening Cc1ccc(S(=O)(=O)N(C)C)cc1NC(=O)c1cncc(Br)c1 returned Vaccinia Venus 8.9µM, FMDV antiviral inconclusive, Lassa entry inh inconclusive, VACV mCherry inh 6.3µM, HCMV antiviral inconclusive and MARV entry inh inconclusive.
For COc1ccc(S(=O)(=O)NCc2ccncc2)cc1NC(=O)c1ccccc1C the results were Vaccinia Venus inactive, FMDV antiviral inactive, Lassa entry inh inactive, VACV mCherry inh inactive, HCMV antiviral inactive and MARV entry inh inactive.
`CC1Cc2cc(S(=O)(=O)N3CCC(C(=O)NCc4ccco4)CC3)ccc2N1C(=O)C1CCC1` (stereo not given) gave Vaccinia Venus inactive, FMDV antiviral inactive, Lassa entry inh inconclusive, VACV mCherry inh inactive, HCMV antiviral inconclusive and MARV entry inh 13µM.
